Measured values published in PubChem BioAssay AID440 (NMMLSC, 2006).
Screen size: about 24,000 compounds; about 180 (0.75%) were called active. Cut-off read from the data, not from the text of the source: active = inhibition above about 30%; inconclusive = no clear call, values can overlap the other calls; inactive = below that. The entries come from a sample that favours actives as a whole.

molecular target: fMet-Leu-Phe receptor (Homo sapiens) (UniProt P21462); assay: small molecules displacing FPR fluorescent ligand – cell-based, FPRL1 counter-screen, flow cytometry, primary screen (AID 440); settings: FPR-expressing cells, fluorescent ligand binding, hits give high values, concentration not given here;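 note: 0% = buffer wells and 100% = receptor blocker peptide wells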
Sequence (P21462 whole entry, looked up): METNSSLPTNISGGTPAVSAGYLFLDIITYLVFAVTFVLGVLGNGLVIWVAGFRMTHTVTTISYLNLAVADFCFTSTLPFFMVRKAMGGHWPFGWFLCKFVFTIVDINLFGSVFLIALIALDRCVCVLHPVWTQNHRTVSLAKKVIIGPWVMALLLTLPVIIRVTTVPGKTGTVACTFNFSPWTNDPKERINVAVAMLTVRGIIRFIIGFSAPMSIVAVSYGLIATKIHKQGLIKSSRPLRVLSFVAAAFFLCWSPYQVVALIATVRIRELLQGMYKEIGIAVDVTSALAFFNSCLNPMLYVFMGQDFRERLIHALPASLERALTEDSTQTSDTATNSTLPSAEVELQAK

**Q.** How did the inhibition turn out when `Cc1cccc(-n2nc3c(c2NC(=O)c2ccc(Br)o2)CSC3)c1C` was run?
**A.** The inhibition was 6.4% (inactive).

**Q.** How did the inhibition turn out when `COCCCN1C(=O)C(=O)/C(=C(/O)c2ccc3c(c2)CC(C)O3)C1c1cccnc1` (centres undefined) was run?
**A.** Its inhibition is 33.5% (active).

**Q.** `Cc1cc(C)c(C#N)c(SCS(=O)c2ccc(C(C)(C)C)cc2)n1` (centres undefined) was tested. Which inhibition did it give?
**A.** Its inhibition is -4.1% (inactive).

**Q.** How did the inhibition turn out when `O=C(CS(=O)(=O)c1cn(Cc2ccc(Cl)cc2)c2ccccc12)N1CCOCC1` was run?
**A.** Its inhibition is 15% (inactive).

**Q.** With `CCOC(=O)C1CCN(C(=O)CSc2cc(=O)n(C)c3ccccc23)CC1` as the compound, how does the inhibition read?
**A.** The inhibition was -1.5% (inactive).

**Q.** With `Clc1ccc(Cc2nn3c(-c4ccncc4)nnc3s2)cc1` as the compound, how does the inhibition read?
**A.** Its inhibition is 46.7% (active).

**Q.** With `Cc1ccc(NC(=O)c2nc[nH]c2C(=O)N2CCCCC2)c(C(=O)c2ccccc2)c1` as the compound, how does the inhibition read?
**A.** Its inhibition is -3.6% (inactive).

**Q.** For `Nc1ccc(-n2nncc2-c2ccco2)cc1`, which inhibition is on record?
**A.** Its inhibition is 3% (inactive).

**Q.** For `CCOC(=O)c1nnn(-c2nc(OC)nc(N(C)C)n2)c1-c1ccccc1`, which inhibition is on record?
**A.** Its inhibition is -0.2% (inactive).

**Q.** For `CCC(C)(C(=O)NC1CCCC1)N(C(=O)CNC(C)=O)c1ccc(C)cc1` (centres undefined), which inhibition is on record?
**A.** The inhibition was 5.8% (inactive).

**Q.** How did the inhibition turn out when `COc1cccc(N2C(=O)CC(N3CCN(S(=O)(=O)c4ccccc4)CC3)C2=O)c1` (centres undefined) was run?
**A.** Its inhibition is -0.8% (inactive).

**Q.** With `C=CCN(CC=C)C(=O)CN1C(=O)c2ccccc2C1=O` as the compound, how does the inhibition read?
**A.** The inhibition was 13.3% (inactive).

**Q.** Which inhibition does the source give for `O=C(O)Cc1ccc(-c2ccccc2)cc1` here?
**A.** Its inhibition is 3.8% (inactive).

**Q.** `CCCC(=O)C1=C(N(C)c2ccccc2)CC(C)(C)C(C(=O)OC)C1=O` (centres undefined) was tested. Which inhibition did it give?
**A.** Its inhibition is 1.9% (inactive).

**Q.** For `CCN1CCN(Cc2c(O)ccc3c(=O)c(-c4ccc(OC)c(OC)c4)c(C(F)(F)F)oc23)CC1`, which inhibition is on record?
**A.** The inhibition was -8.1% (inactive).

**Q.** With `COc1ccc(/C(O)=C2\C(=O)C(=O)N(Cc3ccco3)C2c2ccc(OC)cc2OC)cc1` (centres undefined) as the compound, how does the inhibition read?
**A.** The inhibition was 38% (active).

**Q.** Which inhibition does the source give for `Cn1c(C(=O)N2CCC(C(N)=O)CC2)cc2c(=O)n(C)c3ccccc3c21` here?
**A.** The inhibition was -1% (inactive).

**Q.** Which inhibition does the source give for `O=C(Cn1nnc(-c2ccc(CN3CCOCC3)cc2)n1)NC1CCCCC1` here?
**A.** Its inhibition is 5.2% (inactive).

**Q.** Which inhibition does the source give for `Cc1ccnc(N2C(=O)c3ccccc3C2Nc2ccc3c(c2)OCCO3)c1` (centres undefined) here?
**A.** Its inhibition is -0.2% (inactive).

**Q.** How did the inhibition turn out when `CCC(C(=O)Nc1ncccn1)(C(F)(F)F)C(F)(F)F` was run?
**A.** Its inhibition is -1.6% (inactive).

**Q.** For `CCOC(=O)Cn1c(N)c(C(=O)OC)sc1=S`, which inhibition is on record?
**A.** The inhibition was 1.5% (inactive).

**Q.** For `CCOc1ccc2c(=O)c(-c3ccc4c(c3)OCCCO4)c(C)oc2c1`, which inhibition is on record?
**A.** The inhibition was -4.1% (inactive).

**Q.** With `COc1ccc(/C(O)=C2/C(=O)C(=O)N(CC3CCCO3)C2c2ccc(OC)c(OC)c2)cc1` (centres undefined) as the compound, how does the inhibition read?
**A.** The inhibition was 0.3% (inactive).

**Q.** With `C=CCn1c(SCC(=O)NC23CC4CC(CC(C4)C2)C3)nc(O)cc1=O` as the compound, how does the inhibition read?
**A.** Its inhibition is 3.3% (inactive).

**Q.** With `CCn1ncc(C2=NOC(C(=O)Nc3ccccc3C(=O)OC)C2)c1C` (centres undefined) as the compound, how does the inhibition read?
**A.** The inhibition was 5.9% (inactive).

**Q.** Which inhibition does the source give for `CC(=O)Nc1cc(C(=O)O)ccc1S(=O)(=O)c1ccc(Cl)cc1` here?
**A.** Its inhibition is -2.3% (inactive).

**Q.** For `Cn1c(=O)cc(OCCCC(=O)N2CCN(c3ccccn3)CC2)c2ccccc21`, which inhibition is on record?
**A.** The inhibition was -0.8% (inactive).

**Q.** How did the inhibition turn out when `O=c1c(-c2ccc3c(c2)OCCO3)c(C(F)(F)F)oc2cc(O)cc(O)c12` was run?
**A.** Its inhibition is -6.7% (inactive).

**Q.** How did the inhibition turn out when `Cc1cc(N2C(=O)C(=O)/C(=C(/O)c3ccc(Cl)cc3)C2c2cccc(Br)c2)no1` (centres undefined) was run?
**A.** The inhibition was 3.2% (inactive).

**Q.** For `COc1ccc(CN2C(=O)CN=C2Nc2ccc(C)cc2C)cc1`, which inhibition is on record?
**A.** Its inhibition is 6.5% (inactive).

**Q.** How did the inhibition turn out when `CC(=O)c1cccc(S(=O)(=O)N2CCC(n3nnc4cc(F)ccc43)CC2)c1` was run?
**A.** The inhibition was 9.5% (inactive).

**Q.** `COc1cc(C2C(C(=O)Nc3ccccc3OC)=C(C)Nc3ncnn32)ccc1O` (centres undefined) was tested. Which inhibition did it give?
**A.** The inhibition was -6.4% (inactive).

**Q.** For `COc1cc(C2C(C(=O)c3ccc(C)o3)=C(O)C(=O)N2Cc2cccnc2)ccc1O` (centres undefined), which inhibition is on record?
**A.** Its inhibition is 40.6% (active).

**Q.** Which inhibition does the source give for `O=C(C1=C(O)C(=O)N(Cc2ccccc2)C1c1ccco1)c1ccco1` (centres undefined) here?
**A.** Its inhibition is 43.1% (active).
